An excerpt weighted towards active compounds, which were near 2.1% of everything screened.
D2 ag-1: HTS Assay for Allosteric Agonists of the Human D2 Dopamine Receptor: Primary Screen for Agonists | D(2) dopamine receptor (Homo sapiens), P14416 | HEK293 T-REx D2 cells, calcium flux agonist mode | activation, % at 2 µM | 340,000 compounds, 0.53% hits;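 active = activation over 3 SD above normal in the single-dose calcium agonist read, cut at about 30% in these data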
Target sequence (P14416 whole entry, looked up): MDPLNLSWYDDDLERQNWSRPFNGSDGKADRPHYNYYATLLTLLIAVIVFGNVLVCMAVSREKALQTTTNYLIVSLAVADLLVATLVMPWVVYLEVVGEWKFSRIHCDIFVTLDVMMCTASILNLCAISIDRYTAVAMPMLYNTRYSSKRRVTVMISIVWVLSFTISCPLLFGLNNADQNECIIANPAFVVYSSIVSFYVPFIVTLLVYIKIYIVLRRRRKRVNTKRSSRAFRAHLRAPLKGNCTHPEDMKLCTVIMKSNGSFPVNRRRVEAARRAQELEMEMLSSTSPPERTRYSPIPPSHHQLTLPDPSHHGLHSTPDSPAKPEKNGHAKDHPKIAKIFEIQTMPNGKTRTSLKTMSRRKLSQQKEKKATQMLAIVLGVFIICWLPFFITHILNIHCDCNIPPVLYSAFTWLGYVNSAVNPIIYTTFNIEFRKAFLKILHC
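Agonism scored from kinetic calcium signal (1 read/sec, 180 s) following compound pin transfer, after a 10 s baseline. Cells: HEK293 Trex line expressing inducible D2 receptor coupled to calcium, dye-loaded after overnight culture at 30 C.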
D2 ag-2: Beta-Arrestin HTS for Positive Allosteric Modulators of the Human D2 Dopamine Receptor: Agonists; activation, % (no concentration beside the values); DiscoveRx PathHunter D2 beta-arrestin, luminescence, 90 min; 100% = 57 uM dopamine signal; 360,000 compounds, 0.084% hits; in the data active = activation above about 40%
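DiscoveRx PathHunter D2 beta-arrestin cells (2,100/well) attached overnight, then compound-stimulated 90 min at 37 C in HBSS/10 mM HEPES/0.1% Tween-20 buffer; beta-galactosidase complementation read by luminescence after 1 h at ambient temperature. Dopamine 57 uM final (EC100) as control.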
D2 antag: HTS Assay for Allosteric Antagonists of the Human D2 Dopamine Receptor: Primary Screen for Antagonists. 340,000 compounds, 2% hits. inhibition, % at 10 µM. HEK293 TREx D2 cells, calcium flux, dopamine EC80; in the data active = inhibition above about 30%; inactive = below that, where a call was filed
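Overnight-induced (tetracycline, 30 C) HEK293 T-REx cells carrying force-coupled D2 receive a no-wash calcium dye, then compound, then EC80 dopamine at 180 s; signals are read kinetically throughout.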
D2 PAM-1: HTS Assay for Positive Allosteric Modulators of the Human D2 Dopamine Receptor: Primary Screen for Potentiators | D(2) dopamine receptor (Homo sapiens), P14416 | HEK293 T-REx D2, calcium flux, EC20 dopamine potentiation | potentiation, % at 10 µM | 340,000 compounds, 0.34% hits | AID 485347, 2010;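 active = potentiation over 3 SD above the plate norm, cut at about 30% in these data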
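Tetracycline-induced HEK293 T-REx cells force-coupled to calcium signalling expressed D2; compounds were pin-added after a 10 s baseline, read kinetically 180 s, then an EC20 dopamine challenge followed with a further 180 s calcium read.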
D2 PAM-2: Beta-Arrestin HTS for Positive Allosteric Modulators of the Human D2 Dopamine Receptor: Potentiators; D(2) dopamine receptor (Homo sapiens), P14416; DiscoveRx D2 beta-arrestin cells, luminescence, 90 min; 100% = 57 uM dopamine signal; potentiation, % (test concentration not listed); 360,000 compounds, 0.23% hits; AID 624464, 2012; in the data active = potentiation above about 50%
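PathHunter D2 cells, attached overnight at 37 deg C, received compound in DMSO plus dopamine at EC20 (50 nM final) for 90 min at 37 deg C. Beta-arrestin recruitment was read as luminescence after 1 h with detection reagent at ambient temperature.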
LDHA inh: qHTS assay for inhibitors of human lactate dehydrogenase. 480,000 compounds, 0.15% hits. activity change, % (values are at about 110 or 230 µM). L-lactate dehydrogenase A chain (Homo sapiens), P00338. AID 1347041, 2019. purified LDHA, NADH/diaphorase-resazurin fluorescence; active compounds read low; in the data active = activity change below about -30%
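Human LDH5 at 2 nM final in Tris HCl pH 7.4 with 0.06 mM NADH and 0.2 mM pyruvate, reacted 5 minutes at room temperature. Remaining NADH coupled via diaphorase/resazurin; resorufin fluorescence read at 0 and 20 minutes, normalized to enzyme-free and DMSO wells.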
Of the large screens only hits and unclear results are named; the others gave an inactive call.

O=C(O)c1ccc(/C=C/C(=O)c2cccc(N3CCOCC3)c2)cc1	none (no result: D2 ag-1, D2 ag-2, D2 antag, D2 PAM-1, D2 PAM-2)
CC(=O)N(C(C)=O)c1nc2nc(C)cc(C)n2n1	D2 antag 102
CCONC(=O)C(C)Oc1cccc(C#N)c1 (stereo not drawn)	none (no result: D2 ag-1, D2 ag-2, D2 antag, D2 PAM-1, D2 PAM-2)
COc1ccc(C2C(C(=O)N3CCN(C)CC3)c3cc(OC)c(OC)cc3C(=O)N2C)cc1 (stereo not drawn)	none
COc1cccc(CN2CCN(Cc3ccc(O)c(OC)c3)CC2CCO)c1 (stereo not drawn)	D2 antag 36.3
Brc1ccccc1OCCCCN1CCCCC1	D2 antag 75.8
CCc1onc(C)c1C(=O)Nc1ccc2c(c1)OCO2	none (no result: D2 ag-1, D2 antag, D2 PAM-1)
CC(=O)N1CCN(C(=O)c2sc(-c3ccc(OC(F)(F)F)cc3)nc2C)CC1	none (no result: D2 ag-1, D2 ag-2, D2 antag, D2 PAM-1, D2 PAM-2)
Cc1c(C(=O)Nc2cccc(C(F)(F)F)c2)sc2c1C(c1cccc(O)c1)CC(=O)N2 (stereo not drawn)	none (no result: D2 ag-1, D2 ag-2, D2 antag, D2 PAM-1, D2 PAM-2)
Cn1c(SCc2ccc(F)cc2)nnc1-c1cnccn1	none
COc1cc(C2NC(=O)NC(C)=C2C(=O)OCc2ccc(C)cc2)cc(OC)c1O (stereo not drawn)	none
S=C1NC2(CCCCC2)Cc2ccccc21	D2 antag 32.0
c1ccc(COc2ccc(OCCCCN3CCCCC3)cc2)cc1	none
COc1ccccc1/C=C/C(=O)NCC(=O)N/N=C/c1cc(Br)ccc1OC	D2 antag 64
CC(C)c1nc(C#N)c(NCCCn2ccnc2)o1	D2 antag 43
CCc1ccc(N=c2c([N+](=O)[O-])nn(-c3ccccc3)n2O)cc1	D2 PAM-2 90
O=C(Nc1nnc(SCC(=O)N2CCCCC2)s1)C1CCCCC1	D2 PAM-1 37
O=C(Nc1ccc(C23CC4CC(CC(C4)C2)C3)cc1)c1cccc(Cl)c1	none (no result: D2 ag-1, D2 ag-2, D2 antag, D2 PAM-1, D2 PAM-2)
N#Cc1c(NC(=O)CSc2nc3ccc(Cl)cc3[nH]2)sc2c1CCC2	none (no result: D2 ag-1, D2 ag-2, D2 antag, D2 PAM-1, D2 PAM-2)
CCCCNC(=O)c1ccc2c(c1)S(=O)(=O)c1ccccc1C2=O	none
Cc1nc(SCC(=O)NCc2ccco2)c2c3c(sc2n1)CCCC3	D2 antag 36
Cc1nn(C)c(C)c1CNCc1ccnc(N2CCOCC2)c1	none (no result: D2 ag-1, D2 ag-2, D2 antag, D2 PAM-1, D2 PAM-2)
CCN1CCN(C(=O)C2c3cc(OC)c(OC)cc3C(=O)N(C)C2c2ccc(SC)cc2)CC1 (stereo not drawn)	D2 PAM-1 46
CN1/C(=C\C=C2/SC(=S)NC2=O)C(C)(C)c2ccccc21	D2 ag-1 41
O=C(CCN=C1NS(=O)(=O)c2ccccc21)OCc1nnc(-c2ccc([N+](=O)[O-])cc2)o1	D2 PAM-2 69 (no result: D2 ag-1, D2 antag, D2 PAM-1)
C=CCSC1=N/C(=C\C=C\c2ccccc2)C(=O)S1	none (no result: D2 ag-1, D2 ag-2, D2 antag, D2 PAM-1, D2 PAM-2)
COc1ccccc1N1CCN(C(=O)c2cc3c(s2)CCCCC3)CC1	none (no result: D2 ag-1, D2 antag, D2 PAM-1)
CC1=C(C(=O)Nc2ccccc2C)C2(CCCCC2)C(C(N)=O)C(=S)N1 (stereo not drawn)	D2 antag 38
COc1cc2c(cc1OC)CN(Cc1cccs1)CC2	none
O=C(NCC(=O)N(c1ccccc1)C(C(=O)NC1CCCC1)c1ccncc1)c1ccco1 (stereo not drawn)	none (no result: D2 ag-1, D2 antag, D2 PAM-1)
Cc1ccc(-c2nc3ncccc3o2)cc1NC(=O)c1ccc(-c2ccc(Cl)cc2)o1	none (no result: D2 ag-2, D2 antag, D2 PAM-2)
COc1ccc(-c2c(C)nn3c(N4CCN(Cc5ccccc5)CC4)cc(C)nc23)cc1OC	D2 PAM-1 31
Cc1ccc(Nc2nc(CN3CCN(S(=O)(=O)c4ccccc4F)CC3)cs2)cc1	none (no result: D2 ag-1, D2 ag-2, D2 antag, D2 PAM-1, D2 PAM-2)
CCCNCC(O)COc1ccccc1C(=O)CCc1ccccc1 (stereo not drawn)	D2 antag 35 (no result: D2 ag-1, D2 ag-2, D2 PAM-1, D2 PAM-2)
COc1ccc(Br)cc1/C=N/NC(=O)CNC(=O)c1cccnc1	none
CC(C)C(NS(=O)(=O)c1ccc2c(c1)oc(=O)n2C)C(=O)N1CCN(C2CCCCC2)CC1 (stereo not drawn)	D2 antag 31
Cc1c(C(=O)NNC(=O)Nc2ccc([N+](=O)[O-])cc2)oc2ccccc12	LDHA inh -44
COc1ccc(C(C)=O)cc1COC(=O)C1CC(=O)N(Cc2ccccc2)C1 (stereo not drawn)	D2 PAM-2 54

Screens: PubChem, National Center for Advancing Translational Sciences (NCATS)
